Data reported in PubChem BioAssay (EPA / NIEHS).
Some compounds were tested as several samples or in several runs, with calls that do not always agree. The source made the active and inactive calls. How the source made its calls: active means hit-call score of the fitted dose curve at least 0.9, where 1 is the maximum; inactive means score below 0.9.

Test: CCTE_Shafer_MEA_acute_burst_number: CCTE's Neural Acute Assay for Single-Electrode Bursts, Shafer Lab (AID 2284013)
Experimental: CCTE_Shafer_MEA_acute assay is conducted using Axion Biosystems 48 well microelectrode array (MEA) plates and Maestro recording system. Each well of the MEA plate contains a grid of 16 microelectrodes embedded in the culture surface. Electrically active cells, such as neurons, can be cultured over the electrodes, and electrical activity in these cells can be recorded extracellularly. The spontaneous firing of neurons is captured from each electrode on a microsecond timescale providing both temporally and spatially precise data. […] The CCTE_Shafer_MEA_acute assay uses primary cultures of rat cortical neurons. As these cultures mature over time, neural networks develop functional activity and form cohesive networks in which electrical activity can be highly coordinated. Baseline 40-minute recordings are made on days post-plating 13 or 15, followed by a secondary 40-minute recording after chemical exposure.CCTE_Shafer_MEA_acute_burst_number is a component of the CCTE_Shafer_MEA_acute assay. It measures the total number of single-electrode bursts (temporally-clustered groups of action potential firing) during a recording in a microelectrode array (MEA) using Axion Biosystems Maestro 768 channel amplifier with the AxIS adaptive spike detector. The recordings before and after chemical treatment are used to calculate a percent change in the burst number in each well.Data from the assay component CCTE_Shafer_MEA_acute_burst_number was analyzed into 1 assay endpoint. This assay endpoint, CCTE_Shafer_MEA_acute_burst_number, was analyzed in the negative analysis fitting direction relative to DMSO as the negative control and baseline of activity. Using a type of functional reporter, gain or loss-of-signal activity can be used to understand electrical activity.
Spontaneous activity in the cortical cultures was recorded using an Axion Biosystems Maestro 768 channel amplifier and Axion Integrated Studios (AxIS) v1.8 (or later) software. The amplifier recorded from all channels simultaneously (gain = 1200 x; sampling rate = 12.5 kHz/channel): raw signals were filtered with a Butterworth band-pass filter (300-5000 Hz), which filters out slower local field potentials leaving only fast potentials, i.e., "spikes", arising from extracellular currents associated with action potentials (Pine 2006; Wheeler and Nam 2011). On-line spike detection of filtered signals was conducted with the AxIS adaptive spike detector, using a threshold of 8x the root mean squared (rms) noise on each channel. Any electrodes with rms noise levels greater than 5 uV were grounded (e.g., no data were recorded). Once grounded, an electrode was grounded for the duration of the experiment. All recordings were conducted at 37 C. Wells were deemed usable if on the day of the exposure >/= 10 electrodes were active (defined as >/= 5 spikes/min). On DIV 13 or 15, a minimum of three wells from one cortical culture preparation were treated with each compound (0.03-40 uM). Prior to recording baseline activity, each mwMEA plate was placed in the Maestro at 37 C and allowed to sit for 20 min while firing rates stabilized. Baseline activity (40 min) was recorded before the addition of each compound. An additional 40 min of spontaneous activity was recorded in the presence of each compound. Changes in network parameters relative to baseline were assessed following compound treatment.
For `CCCCCCCCCCCCN1CCCC1=O`, the outcome was “inactive”.
With `O=C(O)c1ccccc1C(c1ccc(O)cc1)c1ccc(O)cc1` the outcome was “inactive”.
With `CCCOc1sc(C(=O)N2CCC(c3cc(CN)ccc3F)CC2)c(C)c1Br` the outcome was “inactive”.
In the case of `O=c1c(-c2ccc(O)cc2)coc2cc(O)ccc12`, the outcome is reported as “inactive”.
In the case of `CC(=O)NC1(c2cccc(F)c2)CCN(CC[C@@]2(c3ccc(Cl)c(Cl)c3)CN(c3ccccc3)C(=O)CO2)CC1`, the AC50 is reported as 1.24 µM (active).
In the case of `CC#C[C@]1(O)CC[C@H]2[C@@H]3CCC4=CC(=O)CCC4=C3[C@@H](c3ccc(N(C)C)cc3)C[C@@]21C`, the AC50 is reported as 1.66 µM (active) and the outcome is reported as “inactive”.
For `CCCCCCCCCCCCc1ccccc1S(=O)(=O)O`, the outcome was “inactive”.
With `Oc1cc2ccccc2c2ccccc12` the outcome was “inactive”.
In the case of `CN1CCN(c2ccccc2/C=C2\SCCN(c3ccc(Cl)c(Cl)c3)C2=O)CC1`, the outcome is reported as “inactive”.
For `CN1CCC[C@H]1c1cccnc1`, the AC50 was 0.0479 µM (active).
In the case of `CCC(=C(c1ccc(O)cc1)c1ccc(OCCN(C)C)cc1)c1ccccc1`, the outcome is reported as “inactive”.
In the case of `CCc1ccc(CCOc2ccc(CC3SC(=O)NC3=O)cc2)nc1` (configuration not stated), the outcome is reported as “inactive”.
With `Cc1cc(CCN2CCN(c3nsc4ccccc34)CC2)cc2c1NC(=O)CC2(C)C` the outcome was “inactive”.
With `CC(C)CCCCCCOC(=O)CCCCC(=O)OCCCCCCC(C)C` the outcome was “inactive”.
For `OC1CCC(C2CCCCC2)CC1` (configuration not stated), the outcome was “inactive”.
For `CN(C)C=O`, the outcome was “inactive”.
In the case of `CC(C)(C)c1cc(C(C)(C)C)c(O)c(C(C)(C)C)c1`, the outcome is reported as “inactive”.
In the case of `NC(=O)N(O)[C@@H]1C=C[C@H](Oc2cccc(Oc3ccc(F)cc3)c2)C1`, the outcome is reported as “inactive”.
With `CC[C@H](c1ccc(O)cc1)[C@@H](CC)c1ccc(O)cc1` the outcome was “inactive”.
With `CCCCCCCCCCCCCCCS(=O)(=O)Oc1ccccc1` the outcome was “inactive”.
With `OCCC(F)(F)C(F)(F)C(F)(F)C(F)(F)C(F)(F)C(F)(F)C(F)(F)C(F)(F)F` the outcome was “inactive”.
